# Data from PubChem BioAssay (NCI).
# This is part of a sample that, as a whole, favours compounds with a hit. Of some 83,000 tested, about 20% had one in any assay.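 Assay: single dose, 48 h. Readout: percent growth (0 = no net growth; negative = cell death). Active: <10.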 A number with no mark means an inactive call. Active and inactive are the calls of the source.
# Assays:
# Assay in all cases: NCI-60 one-dose screen, 48 h (100 = growth as untreated, 0 = no growth, -100 = all killed)
# K-562 leukemia = details: 10 µM unless noted
# MALME-3M melanoma = details: 10 µM unless noted
# MDA-MB-231 breast = details: 10 µM unless noted
# SF-268 CNS = details: 10 µM unless noted
# SF-295 CNS = details: 10 µM unless noted
# SF-539 CNS = details: 10 µM unless noted
# UACC-257 melanoma = details: 10 µM unless noted
# M14 melanoma = details: 10 µM unless noted
# HCT-15 colon = details: 10 µM unless noted
# HT29 colon = details: 10 µM unless noted
# SNB-75 CNS = details: 10 µM unless noted
# SNB-19 CNS = details: 10 µM unless noted
# U251 CNS = details: 10 µM unless noted
# PC-3 prostate = details: 10 µM unless noted
# SK-MEL-5 melanoma = details: 10 µM unless noted
# UACC-62 melanoma = details: 10 µM unless noted
# LOX IMVI melanoma = details: 10 µM unless noted
# SK-MEL-28 melanoma = details: 10 µM
# SK-MEL-2 melanoma = details: 10 µM unless noted
# RXF 393 renal = details: 10 µM unless noted
Structure (SMILES),growth (K-562 leukemia) [%],growth (MALME-3M melanoma) [%],growth (MDA-MB-231 breast),growth (SF-268 CNS) [%],growth (SF-295 CNS) [%],growth (SF-539 CNS) [%],growth (UACC-257 melanoma),growth (M14 melanoma) [%],growth (HCT-15 colon) [%],growth (HT29 colon),growth (SNB-75 CNS) [%],growth (SNB-19 CNS) [%],growth (U251 CNS) [%],growth (PC-3 prostate),growth (SK-MEL-5 melanoma),growth (UACC-62 melanoma) [%],growth (LOX IMVI melanoma) [%],growth (SK-MEL-28 melanoma),growth (SK-MEL-2 melanoma),growth (RXF 393 renal) [%]
Nc1nc(N)c2c(n1)NC1(C=C(O)c3ccccc31)C1=C(N2)c2ccccc2C1=O (stereo unspecified),95.5,108,107%,104,109,109,120%,105,112,125%,169,103,103,107%,108%,110,94.3,108%,112%,–
O=C1/C=C/[C@@H](O)[C@@H]2C[C@@H](O)C[C@H]2/C=C/CCCCO1,13.7,13.8,-21.2% (active),11.7,21.9,17.8,9.88% (active),30.2,19.8,2.63% (active),29.7,28.7,39.7,-17.5% (active),-93.1% (active),64.1,–,-8.98% (active),8.85% (active),–
CCCC(=O)CC(C)=O.CCCC(=O)CC(C)=O.[Cu],104,89.9,120%,–,103,104,74.9%,100,105,94.9%,116,110,99.9,76.3%,103%,105,86.5,106%,113%,122
